Experiment [1] has as its target T1, Hexokinase-4 (Homo sapiens) + Glucokinase regulatory protein (Homo sapiens) (UniProt P35557+Q14397). Nature of the experiment: qHTS assay for inhibitors of recombinant human GCK-GKRP interaction: Diaphorase-coupled assay (AID 743205). In outline: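 Resorufin fluorescence (525/590 nm), read each minute over 30 min, reports GCK activity coupled via G6PDH and diaphorase. Reaction: 10 nM GST-GCK, 10 nM FLAG-GKRP, 5 mM glucose, 0.4 mM ATP, 0.15 mM NADP+, 0.1 mM resazurin.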
(In qHTS, concentration-response curves come from the screen itself.)

In experiment [2] the target is T1, Hexokinase-4 (Homo sapiens) + Glucokinase regulatory protein (Homo sapiens). In words: qHTS assay for inhibitors of recombinant human GCK-GKRP interaction: ADP-Glo assay (AID 743206).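 Further: plate controls were DMSO plus enzyme for no effect and no enzyme for full effect.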 Summed up:
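Pin-transferred compounds meet a 15 nM GST-GCK/15 nM FLAG-GKRP/2 uM S6P mix (dispense concentrations). ATP is then added to 0.4 mM final with 5 mM glucose, and the reaction runs 60 min at room temperature. ADP is quantified luminescently.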

Experiment [3] has the same target. In words: qHTS assay for inhibitors of recombinant human GCK-GKRP interaction: HTRF assay (AID 743207).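 Further: 0% = DMSO with GCK present and -100% = DMSO wells lacking GCK.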 In outline: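 HTRF read-out (ex 320 nm; 615/665 nm emission) after 60 min RT equilibration of 5 nM GST-GCK, 5 nM FLAG-GKRP, 2 uM S6P, compound and anti-FLAG/anti-GST detection antibodies; signal normalized between DMSO wells with and without GCK.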
Experiment [4] can be described thus: qHTS Assay for Identifying Gametocytocidal Compounds (AID 743244).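 Further: on the % scale 0 is the no-effect control and ±100 the full control effect; actives lower the fluorescent signal which means gametocytes are killed.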 As to conditions: P. falciparum 3D7 stage III-V gametocytes, alamarBlue, 72 h; max response: stronger effect = lower value. Summed up:
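Viability read-out was resazurin reduction (alamarBlue, 24 h) measured at Ex 525/Em 598 nm. Beforehand, late-stage (III-V) 3D7 P. falciparum gametocytes at 20,000 cells/well were incubated with compound 72 h at 37C under 5% CO2.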

Experiment [5] is described as follows: qHTS assay for measurement of the activity of small molecule inhibitors on Zika virus induced Caspase-3 activity in human iPSC derived neural progenitor cells (hNPCs) (AID 1224857). Further: % of control where 0% means no effect; nearly all actives have a fitted effect of over 65% in size. Summed up:
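Percent inhibition of virus-induced caspase-3/7 luminescence (Caspase-Glo), scaled between uninfected cells and Zika-infected cells. hNPCs received compound 1 hr before ZIKV at 2 FFU/cell, with 6 hours infection at 37 C.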

Experiment [6] in a line: qHTS assay for measurement of the activity of small molecule inhibitors on Zika virus induced Caspase-3 activity in human astrocytoma cells (AID 1224859).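 Further: plate controls were ZIKV-infected untreated cells for no effect and uninfected cells for full effect.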 In outline: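 Luminescent caspase-3/7 read-out (30 min reagent, room temperature) in human SNB-19 cells infected 6 h with ZIKV (2 FFU/cell) after 1 h compound pre-incubation; Data were normalised to uninfected and infected wells.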

Experiment [7] can be described thus: Natriuretic polypeptide receptor (hNpr1) antagonism - Pilot counterscreen GloSensor control cell line (AID 1347045; calls by dose curve; further: series mostly up to about 38 µM; on the % scale 0 is the no-effect control and ±100 the full control effect). In outline:
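HEK293 cGMP-sensor cells; 2% GloSensor reagent 2 h RT; LOPAC compounds in 1:5 titrations 30-50 min; 50 uM SNP 20 min; luminescence pre-read and post-read.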
Background: Counterscreens check selectivity or assay interference.

The target in experiment [8] is Atrial natriuretic peptide receptor 1 (Homo sapiens) (UniProt P16066). In words: Natriuretic polypeptide receptor (hNpr1) antagonism - Pilot screen (AID 1347049; calls by dose curve;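 further: HEK293 cells with hNpr1 and GloSensor cGMP luciferase stimulated by 0.1 nM hNppA; agonist-evoked cGMP luminescence read 20 min after hNppA addition; series mostly up to about 58 µM; on the % scale 0 is the no-effect control and ±100 the full control effect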). Summed up:
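Receptor antagonism read as cGMP-dependent luminescence in hNpr1/pGS-40F HEK293 cells: pre-read after 30 min compound exposure, post-read 20 min after hNppA agonist at 0.1 nM final, all at room temperature, protected from light; A-71915 titration as control.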

For experiment [9], the target named is Atrial natriuretic peptide receptor 2 (Homo sapiens) (UniProt P20594). In words: Natriuretic polypeptide receptor (hNpr2) antagonism - Pilot subtype selectivity assay (AID 1347050; calls by dose curve; further: on the % scale 0 is the no-effect control and ±100 the full control effect). In outline:
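Antagonist mode: compounds (LOPAC1280, seven 1:5 dilutions) added 30 min before 1 nM hNppC stimulation of hNpr2-HEK293 cGMP-sensor cells; luminescence read before and 20 min after agonist at ambient temperature.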

Experiment [10] can be described thus: qHTS assay for cell viability of HEK293 cells (AID 743288). Further: on the % scale 0 is the no-effect control and ±100 the full control effect; nearly all actives have a fitted effect of over 50% in size. As to conditions: ATP luminescence (CellTiter-Glo), 18 h; max response: stronger effect = lower value. Summed up: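 ATP luminescence (CellTiter-Glo) reports metabolically competent cell number after parental HEK293 cells, 2,000/well, were treated with DMSO-dissolved compounds for 18 h at 37 C; reagent incubation 30 min, room temperature.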

Experiment [11] can be described thus: qHTS assay for cell viability of the p53RE-bla HCT-116 cell line (AID 743292). Further: nearly all actives have a fitted effect of over 55% in size. Further: potency means the concentration at half of the fitted maximal effect. Summed up: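 After plating at 4,000 cells per well and a 5 h rest at 37 C, HCT-116 cells carrying p53RE-bla received test chemicals in DMSO. Sixteen hours later at 37 C, CellTiter-Glo was added and luminescence recorded following 30 min at room temperature.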

The structures appear in SMILES notation. A number with no mark means an inactive call. Inconclusive results are not listed. Calls of active or inactive are those of the source. Unless noted, the call rests on the fitted dose curve; in most records, active means well fitted curve in the direction sought with a large enough effect; inconclusive means small, poorly fitted or top-dose-only effect, or another doubt; inactive means no such curve, though single readings can be large; an effect the other way counts as inactive or inconclusive.

Atrial natriuretic peptide receptor 1 (Homo sapiens), sequence (P16066 whole entry, looked up): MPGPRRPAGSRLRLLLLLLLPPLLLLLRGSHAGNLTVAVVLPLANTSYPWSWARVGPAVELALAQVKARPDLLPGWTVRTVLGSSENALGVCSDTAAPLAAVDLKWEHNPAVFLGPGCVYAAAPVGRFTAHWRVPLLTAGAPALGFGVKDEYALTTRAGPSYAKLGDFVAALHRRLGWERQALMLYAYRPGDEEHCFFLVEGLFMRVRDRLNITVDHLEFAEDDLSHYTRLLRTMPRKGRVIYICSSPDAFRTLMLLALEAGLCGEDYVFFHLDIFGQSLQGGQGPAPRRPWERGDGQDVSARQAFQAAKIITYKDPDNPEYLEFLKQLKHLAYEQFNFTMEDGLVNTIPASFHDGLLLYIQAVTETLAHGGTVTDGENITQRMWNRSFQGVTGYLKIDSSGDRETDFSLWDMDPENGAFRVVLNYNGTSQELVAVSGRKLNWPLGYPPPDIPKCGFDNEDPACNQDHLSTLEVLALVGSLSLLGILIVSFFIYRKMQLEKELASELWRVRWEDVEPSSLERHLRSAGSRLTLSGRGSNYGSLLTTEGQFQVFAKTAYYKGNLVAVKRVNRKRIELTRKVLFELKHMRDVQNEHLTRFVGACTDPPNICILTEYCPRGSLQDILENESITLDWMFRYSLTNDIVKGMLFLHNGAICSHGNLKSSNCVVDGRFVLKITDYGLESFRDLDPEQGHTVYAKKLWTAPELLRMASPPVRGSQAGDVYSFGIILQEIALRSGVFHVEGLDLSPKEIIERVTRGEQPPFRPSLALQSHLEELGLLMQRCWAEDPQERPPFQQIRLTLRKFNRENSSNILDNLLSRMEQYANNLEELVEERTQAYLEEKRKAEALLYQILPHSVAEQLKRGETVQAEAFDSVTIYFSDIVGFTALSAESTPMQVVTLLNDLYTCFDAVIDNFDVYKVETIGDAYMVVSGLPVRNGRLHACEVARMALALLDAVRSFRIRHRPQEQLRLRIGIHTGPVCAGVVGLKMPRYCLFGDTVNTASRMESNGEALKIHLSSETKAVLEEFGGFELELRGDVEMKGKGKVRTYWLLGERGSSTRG
Atrial natriuretic peptide receptor 2 (Homo sapiens), sequence (P20594 whole entry, looked up): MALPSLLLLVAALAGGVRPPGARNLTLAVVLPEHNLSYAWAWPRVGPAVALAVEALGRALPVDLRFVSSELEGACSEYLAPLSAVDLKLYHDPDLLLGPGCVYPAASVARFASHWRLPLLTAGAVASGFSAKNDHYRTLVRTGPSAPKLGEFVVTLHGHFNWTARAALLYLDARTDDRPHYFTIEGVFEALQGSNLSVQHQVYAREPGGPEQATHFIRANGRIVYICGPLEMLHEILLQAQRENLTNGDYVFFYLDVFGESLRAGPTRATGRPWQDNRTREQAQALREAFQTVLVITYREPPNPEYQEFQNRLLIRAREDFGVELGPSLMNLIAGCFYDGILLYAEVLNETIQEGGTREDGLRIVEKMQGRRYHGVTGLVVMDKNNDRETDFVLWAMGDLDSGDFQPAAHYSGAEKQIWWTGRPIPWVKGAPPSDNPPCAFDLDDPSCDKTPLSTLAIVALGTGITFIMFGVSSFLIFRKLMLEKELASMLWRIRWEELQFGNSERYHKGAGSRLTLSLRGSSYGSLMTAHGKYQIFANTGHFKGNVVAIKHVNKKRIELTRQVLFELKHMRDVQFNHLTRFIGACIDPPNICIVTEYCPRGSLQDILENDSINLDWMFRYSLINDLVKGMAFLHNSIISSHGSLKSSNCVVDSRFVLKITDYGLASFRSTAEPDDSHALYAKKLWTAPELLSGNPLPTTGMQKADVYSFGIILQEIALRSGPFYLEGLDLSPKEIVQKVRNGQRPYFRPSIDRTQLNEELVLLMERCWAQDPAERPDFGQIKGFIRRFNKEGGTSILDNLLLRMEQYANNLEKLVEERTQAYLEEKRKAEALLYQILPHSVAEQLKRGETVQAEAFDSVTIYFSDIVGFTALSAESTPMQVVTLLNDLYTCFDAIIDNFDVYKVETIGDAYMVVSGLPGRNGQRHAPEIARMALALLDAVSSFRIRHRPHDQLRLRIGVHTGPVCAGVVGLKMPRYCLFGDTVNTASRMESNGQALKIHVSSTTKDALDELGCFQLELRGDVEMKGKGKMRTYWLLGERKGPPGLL
T1 sequence (P35557 whole entry, looked up): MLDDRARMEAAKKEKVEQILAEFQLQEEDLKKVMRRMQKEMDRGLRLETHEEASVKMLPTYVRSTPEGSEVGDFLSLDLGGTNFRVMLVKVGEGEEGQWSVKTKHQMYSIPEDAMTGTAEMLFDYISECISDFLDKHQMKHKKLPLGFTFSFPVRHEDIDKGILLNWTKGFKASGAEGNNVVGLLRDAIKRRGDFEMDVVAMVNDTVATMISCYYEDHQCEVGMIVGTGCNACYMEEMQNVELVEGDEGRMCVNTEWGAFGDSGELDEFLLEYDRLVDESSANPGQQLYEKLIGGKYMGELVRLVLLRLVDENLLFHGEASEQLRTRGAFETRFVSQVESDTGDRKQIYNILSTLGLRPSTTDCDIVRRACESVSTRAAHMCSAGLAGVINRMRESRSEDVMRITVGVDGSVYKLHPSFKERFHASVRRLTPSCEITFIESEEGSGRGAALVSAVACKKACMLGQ
T1 sequence (Q14397 whole entry, looked up): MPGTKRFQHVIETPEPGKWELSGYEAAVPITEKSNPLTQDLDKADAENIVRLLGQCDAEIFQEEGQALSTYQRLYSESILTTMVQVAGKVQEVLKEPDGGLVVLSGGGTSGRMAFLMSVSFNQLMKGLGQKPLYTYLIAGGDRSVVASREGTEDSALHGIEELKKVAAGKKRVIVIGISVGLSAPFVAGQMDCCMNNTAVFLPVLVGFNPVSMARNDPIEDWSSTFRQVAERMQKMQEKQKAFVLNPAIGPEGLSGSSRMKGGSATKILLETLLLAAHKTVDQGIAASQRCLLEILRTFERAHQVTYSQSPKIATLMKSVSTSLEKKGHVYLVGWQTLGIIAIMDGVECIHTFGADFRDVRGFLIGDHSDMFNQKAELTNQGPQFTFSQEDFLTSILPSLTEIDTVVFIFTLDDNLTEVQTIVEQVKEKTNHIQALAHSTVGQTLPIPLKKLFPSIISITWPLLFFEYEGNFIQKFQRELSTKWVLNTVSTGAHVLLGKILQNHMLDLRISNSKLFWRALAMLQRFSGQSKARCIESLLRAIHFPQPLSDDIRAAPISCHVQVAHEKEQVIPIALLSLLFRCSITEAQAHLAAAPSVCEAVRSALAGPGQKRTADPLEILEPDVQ

Turning to `C[C@@]1(C2CCCC2)Cc2cc(OCC(=O)O)c(Cl)c(Cl)c2C1=O`, the Potency entry in [1], in [2], in experiment [3], in experiment [5], in [6] and in experiment [7] was “inactive” in each case. For the same molecule, the Potency result in [8] and in experiment [9] was “inactive” throughout. The max response in [4] is 33.9%.
Turning to `NC(=O)CC[C@H](N)C(=O)O`, the Potency result in experiment [1], in [2], in [3], in experiment [5], in [6] and in experiment [7] was “inactive” throughout. Also, the Potency entry in [8] and in experiment [9] was “inactive” each time. For the same molecule, the max response in [4] was -4.4%.
As to `COc1cc2c(CCNC(C)=O)c[nH]c2cc1O`, the Potency entry in experiment [1], in experiment [2], in [3], in [5], in [6] and in [7] was “inactive” each time. For the same molecule, the Potency result in [8] and in [9] was “inactive” throughout. Moreover, the max response in [4] is 18.4%.
For `CCCCS(=N)(=O)CC[C@H](N)C(=O)O` (some centres not stated), the Potency entry in [1], in experiment [2], in [3], in experiment [5], in experiment [6] and in [7] was “inactive” throughout. The Potency entry in experiment [8] and in [9] was “inactive” throughout. In addition, the max response in [4] is 6.27%.
Take `CCCCCCCCCC[Si](C)(C)CCC(=O)NC(Cc1ccc(C)cc1)c1ccccc1` (configuration not stated): the Potency entry in experiment [1], in [2], in experiment [3], in experiment [5], in [6] and in experiment [7] was “inactive” in each case. The Potency entry in experiment [8] and in experiment [9] was “inactive” each time. In addition, the max response in experiment [4] is 13.6%.
For `NC(=Nc1ccccc1)NC(=O)c1nc(Cl)c(N)nc1N`, the Potency result in [1], in experiment [2], in experiment [3], in experiment [5], in [6] and in experiment [7] was “inactive” throughout. Besides, the Potency result in [8] and in experiment [9] was “inactive” each time. Moreover, the max response in experiment [4] is 12.9%.
`NC(=O)c1cc[n+](CC2=C(C(=O)O)N3C(=O)[C@@H](NC(=O)[C@@H](c4ccccc4)S(=O)(=O)[O-])[C@H]3SC2)cc1`: the Potency result in [1], in [2], in experiment [3], in [5], in [6] and in [7] was “inactive” throughout. In addition, the Potency result in [8] and in [9] was “inactive” throughout. For the same molecule, in [4], the max response is 7.28%.
With `COC1(C2=NCCN2)COc2ccccc2O1` (configuration not stated), the Potency result in experiment [1], in experiment [2], in experiment [3], in [5], in experiment [6] and in experiment [7] was “inactive” throughout. The Potency result in [8] and in [9] was “inactive” in each case. Further, the max response in experiment [4] was 25.5%.
Turning to `OC[C@H]1O[C@H](n2cnc3c(N[C@H]4CCC[C@@H]4O)ncnc32)[C@H](O)[C@@H]1O`, the Potency result in [1], in [2], in experiment [3], in experiment [5], in [6] and in [7] was “inactive” throughout. Moreover, the Potency result in experiment [8] and in [9] was “inactive” each time. Further, the max response in experiment [4] is 20.9%.
Regarding `COC(=O)[C@H](NC(=O)c1cc(-c2ccccc2)nc2ccccc12)c1ccccc1`, the Potency entry in experiment [1], in experiment [2], in experiment [3], in experiment [5], in [6] and in experiment [7] was “inactive” throughout. For the same molecule, the Potency result in [8] and in experiment [9] was “inactive” in each case. Also, the max response in experiment [4] is 9.97%.
Consider `CC(N)(Cc1ccc(O)c(O)c1)C(=O)O` (configuration not stated), for which the Potency entry in [1], in experiment [2], in experiment [3], in experiment [5], in experiment [6] and in [7] was “inactive” throughout. The Potency result in experiment [8] and in [9] was “inactive” throughout. Further, the max response in experiment [4] is 8.06%.
As for `Cn1c(=O)c2[nH]c(-c3ccc(S(=O)(=O)O)cc3)nc2n(C)c1=O`, the Potency result in [1], in experiment [2], in experiment [3], in experiment [5], in experiment [6] and in experiment [7] was “inactive” in each case. The Potency entry in experiment [8] and in experiment [9] was “inactive” each time. For the same molecule, the max response in [4] is 26.7%.
On to `O=C(O)CCC(=O)N1CCCC1C(=O)O` (configuration not stated), for which the Potency result in [1], in experiment [2], in experiment [5], in experiment [6], in experiment [7] and in experiment [8] was “inactive” in each case. Further, the Potency result in experiment [9] was “inactive”. In addition, the max response in experiment [4] was -8.08%.
Consider `CC(=O)C(C)=O`, for which the Potency entry in experiment [1], in experiment [2], in experiment [3], in experiment [11], in experiment [5] and in experiment [6] was “inactive” each time. Also, the Potency entry in [7], in experiment [8] and in [9] was “inactive” in each case. Moreover, the max response in experiment [4] was 0.793%; in experiment [10] it was -4.3%.
For `CC(=O)[C@H]1CCC2C3CC=C4C[C@@H](OS(=O)(=O)O)CC[C@]4(C)C3CC[C@@]21C` (some centres not stated), the Potency result in [1], in experiment [2], in experiment [5], in experiment [6], in [7] and in experiment [8] was “inactive” throughout. The Potency result in experiment [9] is “inactive”. The max response in [4] is 21.2%.
Take `CC(N)(Cc1ccc(O)cc1)C(=O)O` (configuration not stated): the Potency result in experiment [1], in experiment [2], in [5], in experiment [6], in [7] and in [8] was “inactive” in each case. In addition, the Potency entry in experiment [9] was “inactive”. Also, the max response in [4] was -28.2%.
On to `CCCCCCCCCCC(C)(C)C(=O)Nc1c(OC)cc(OC)cc1OC`, for which the Potency result in [1], in [2], in experiment [5], in experiment [6], in [7] and in experiment [8] was “inactive” each time. Besides, the Potency entry in [9] is “inactive”. Also, the max response in experiment [4] was -6%.
Take `C/C(=C\c1ccc(C(=O)O)cc1)c1ccc2c(c1)C(C)(C)CCC2(C)C`: the Potency result in experiment [1], in experiment [2], in experiment [3], in [5], in experiment [6] and in [7] was “inactive” each time. The Potency result in [8] and in experiment [9] was “inactive” each time. Moreover, the results for the max response in experiment [4] and in experiment [10] were 19.4% and -16.6%, respectively. In addition, in experiment [11], the Potency was 39.8 µM (active).
